Assay [1] in a line: qHTS assay to identify small molecule antagonists of the glucocorticoid receptor (GR) signaling pathway - cell viability counter screen (AID 720693). Note: nearly all actives have a fitted effect of over 55% in size.
A short description of assay [2]: qHTS assay to identify small molecule antagonists of the androgen receptor (AR) signaling pathway - cell viability counter screen (AID 743033; note: nearly all actives have a fitted effect of over 45% in size; note: potency is the fitted concentration of half-maximal effect).
Assay [3] in a line: qHTS assay to identify small molecule antagonists of the androgen receptor (AR) signaling pathway using the MDA cell line - cell viability counter screen (AID 743041; note: nearly all actives have a fitted effect of over 45% in size). In short, it runs like this: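 R1881-driven MDA-kb2 AR-luc cells, 3,000/well, were dosed with library compounds for 16 h; cell health came from CellTiter-Fluor fluorescence in the reporter wells.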
Assay [4] is described as follows: qHTS assay to identify small molecule antagonists of the thyroid receptor (TR) signaling pathway (AID 743065). Note: nearly all actives have a fitted effect of over 55% in size. Note: potency is the fitted concentration of half-maximal effect. In short, it runs like this: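 Antagonism measured as loss of luciferase signal in GH3 cells stably carrying a TRE-luciferase reporter, co-treated with compound and T3 (1 nM final) for 23.5 h at 37 C. Viability was read in the same well by CellTiter-Fluor.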

In assay [5] the test system is thyroid hormone receptor (rat, GH3 cells). As to the kind of experiment: qHTS assay to identify small molecule agonists of the thyroid receptor (TR) signaling pathway (AID 743066; calls by dose curve).
In assay [6] the target is Estrogen receptor (Homo sapiens) (UniProt P03372). As to the kind of experiment: qHTS assay to identify small molecule agonists of the estrogen receptor alpha (ER-alpha) signaling pathway (AID 743075; calls by dose curve).
The nature of assay [7]: qHTS assay to identify small molecule antagonists of the estrogen receptor alpha (ER-alpha) signaling pathway using the BG1 cell line - cell viability counter screen (AID 743081).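 Note: compound given together with 17beta-estradiol as the ER stimulus; series mostly up to about 70 µM; nearly all actives have a fitted effect of over 45% in size.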
Assay [8] is described as follows: qHTS assay for identifying genotoxic compounds that show differential cytotoxicity against isogenic chicken DT40 cell lines with known DNA damage response pathways - wild type cell line (AID 743012). Note: nearly all actives have a fitted effect of over 60% in size. Note: potency is the fitted concentration of half-maximal effect. The procedure, abridged: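 Using parental DT40 (300 cells/well), compounds delivered in DMSO incubate 40 h at 37 C/5% CO2. CellTiter-Glo reagent then stands 30 min at room temperature, and luminescence gives cell viability.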

The nature of assay [9]: qHTS assay for identifying genotoxic compounds that show differential cytotoxicity against isogenic chicken DT40 cell lines with known DNA damage response pathways - Rev3 mutant cell line (AID 743014). Note: nearly all actives have a fitted effect of over 55% in size. Note: potency is the fitted concentration of half-maximal effect.
The nature of assay [10]: qHTS assay for identifying genotoxic compounds that show differential cytotoxicity against isogenic chicken DT40 cell lines with known DNA damage response pathways - Rad54/Ku70 mutant cell line (AID 743015). Note: nearly all actives have a fitted effect of over 60% in size. Note: potency is the fitted concentration of half-maximal effect.
Assay [11] has as its target Androgen receptor (Homo sapiens) (UniProt P10275). As to the kind of experiment: qHTS assay to identify small molecule antagonists of the androgen receptor (AR) signaling pathway (AID 743035; active = well fitted inhibition curve with a large enough effect in the signal ratio in the repeat runs, not every such curve was filed as active; the % refers to the signal ratio; note: potency is the fitted concentration of half-maximal effect). The procedure, abridged: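 Using qHTS, AR-UAS-bla GripTite HEK293 cells received compound, then R1881, and were cultured 16 h at 37C/5% CO2 before a 2 h room-temperature LiveBLAzer B/G FRET substrate step and fluorescence measurement.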

The target is the same in assay [12]. Description: qHTS assay to identify small molecule agonists of the androgen receptor (AR) signaling pathway (AID 743036; active = well fitted activation curve with a large enough effect in the signal ratio in the repeat runs, with a control signal flat, not every such curve was filed as active; the % refers to the signal ratio). The procedure, abridged:
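AR-UAS-bla HEK293 cells, plated 4 h before dosing, were treated with compound for 16 h at 37C. beta-Lactamase reporter read after 2 h with LiveBLAzer B/G FRET substrate at room temperature.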

For assay [13] the target is unchanged. As to the kind of experiment: qHTS assay to identify small molecule agonists of the androgen receptor (AR) signaling pathway using the MDA cell line (AID 743040; note: nearly all actives have a fitted effect of over 20% in size). In short, it runs like this:
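After a 5 h incubation at 37C and 0% CO2, MDA-kb2 reporter cells were dosed with compounds in DMSO and kept 16 h under the same conditions. Luciferase activity was then read as luminescence with ONE-Glo.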

The target is the same in assay [14]. As to the kind of experiment: qHTS assay to identify small molecule antagonists of the androgen receptor (AR) signaling pathway using the MDA cell line (AID 743042; note: nearly all actives have a fitted effect of over 55% in size; note: potency is the fitted concentration of half-maximal effect). The procedure, abridged: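 Antagonist mode: compounds plus R1881 agonist added to MDA-kb2 AR-luc cells, incubated 16 h at 37C. Luciferase reporter luminescence quantified, with multiplexed CellTiter-Fluor readout for cell viability.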

Assay [15] is described as follows: qHTS assay to identify small molecule antagonists of the thyroid receptor (TR) signaling pathway - cell viability counter screen (AID 743064). Note: nearly all actives have a fitted effect of over 50% in size. Note: potency is the fitted concentration of half-maximal effect. The procedure, abridged: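 GH3.TRE-Luc rat pituitary cells dosed after 4 hr plating, co-stimulated with T3 at 1 nM final, incubated 23.5 h at 37 C. Viability measured in the same wells by CellTiter-Fluor fluorescence after 30 min further at 37 C.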

Assay [16] is described as follows: qHTS assay to identify small molecule antagonists of the estrogen receptor alpha (ER-alpha) signaling pathway - cell viability counter screen (AID 743074; calls by dose curve;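 note: HEK293 cells carrying ER-alpha-UAS-bla reporter stimulated with 17beta-estradiol; nearly all actives have a fitted effect of over 45% in size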; note: potency is the fitted concentration of half-maximal effect).
A short description of assay [17]: qHTS assay to identify small molecule antagonists of the estrogen receptor alpha (ER-alpha) signaling pathway using the BG1 cell line (AID 743080; calls by dose curve;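 note: BG1 cells stimulated with 17beta-estradiol alongside compound; nearly all actives have a fitted effect of over 25% in size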; note: potency is the fitted concentration of half-maximal effect). In short, it runs like this:
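BG1Luc4E2, endogenous ER-alpha, 4xERE-luc; 5 d charcoal-stripped FBS, phenol red free; 24 h plating; cpd + 17beta-estradiol 21.5 h, 37 C/5% CO2; CellTiter-Fluor viability 30 min, then ONE-Glo luciferase 30 min RT.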

Another assay concerns the target Aromatase (Homo sapiens) (UniProt P11511). Description: qHTS assay to identify aromatase inhibitors (AID 743083). Note: nearly all actives have a fitted effect of over 55% in size. Note: potency is the fitted concentration of half-maximal effect.
The target of assay [18] is Estrogen receptor (Homo sapiens) (UniProt P03372). As to the kind of experiment: qHTS assay to identify small molecule antagonists of the estrogen receptor alpha (ER-alpha) signaling pathway (AID 743069; active = well fitted curve in the direction sought with a large enough effect in the signal ratio in the repeat runs, not every such curve was filed as active; the % refers to the signal ratio). In short, it runs like this: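 Compound effects are measured against 17beta-estradiol stimulation in HEK293 cells with a UAS-controlled beta-lactamase reporter for ER-alpha. Exposure lasts 18 hr at 37C; LiveBLAzer B/G FRET substrate follows for 2 hr at room temperature.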

For assay [19] the target is unchanged. Description: qHTS assay to identify small molecule agonists of the estrogen receptor alpha (ER-alpha) signaling pathway using the BG1 cell line (AID 743079). Note: nearly all actives have a fitted effect of over 20% in size. Note: potency is the fitted concentration of half-maximal effect.

Records with an inconclusive call do not appear. Calls of active or inactive are those of the source. Unless noted, calls come from the whole dose curve; as a rule, active = well fitted curve in the direction sought with a large enough effect in the repeat runs; inconclusive = weak or mixed curves; inactive = no such curve, though single readings can be large; an effect the other way counts as inactive or inconclusive.

Aromatase (Homo sapiens), sequence (P11511 whole entry, looked up): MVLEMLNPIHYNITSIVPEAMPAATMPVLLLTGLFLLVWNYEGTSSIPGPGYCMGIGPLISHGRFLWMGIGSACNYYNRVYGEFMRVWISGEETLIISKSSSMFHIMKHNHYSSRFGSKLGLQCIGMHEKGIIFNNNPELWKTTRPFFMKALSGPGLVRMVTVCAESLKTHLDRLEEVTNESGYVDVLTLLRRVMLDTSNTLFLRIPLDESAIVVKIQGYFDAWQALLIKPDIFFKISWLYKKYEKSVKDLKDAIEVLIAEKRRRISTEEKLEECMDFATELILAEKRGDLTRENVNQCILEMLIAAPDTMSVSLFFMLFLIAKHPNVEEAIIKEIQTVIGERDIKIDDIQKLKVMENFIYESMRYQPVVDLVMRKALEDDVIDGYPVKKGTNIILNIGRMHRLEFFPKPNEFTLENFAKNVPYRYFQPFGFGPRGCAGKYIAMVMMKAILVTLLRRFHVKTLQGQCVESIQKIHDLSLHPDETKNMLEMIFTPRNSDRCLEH
Androgen receptor (Homo sapiens), sequence (P10275 whole entry, looked up): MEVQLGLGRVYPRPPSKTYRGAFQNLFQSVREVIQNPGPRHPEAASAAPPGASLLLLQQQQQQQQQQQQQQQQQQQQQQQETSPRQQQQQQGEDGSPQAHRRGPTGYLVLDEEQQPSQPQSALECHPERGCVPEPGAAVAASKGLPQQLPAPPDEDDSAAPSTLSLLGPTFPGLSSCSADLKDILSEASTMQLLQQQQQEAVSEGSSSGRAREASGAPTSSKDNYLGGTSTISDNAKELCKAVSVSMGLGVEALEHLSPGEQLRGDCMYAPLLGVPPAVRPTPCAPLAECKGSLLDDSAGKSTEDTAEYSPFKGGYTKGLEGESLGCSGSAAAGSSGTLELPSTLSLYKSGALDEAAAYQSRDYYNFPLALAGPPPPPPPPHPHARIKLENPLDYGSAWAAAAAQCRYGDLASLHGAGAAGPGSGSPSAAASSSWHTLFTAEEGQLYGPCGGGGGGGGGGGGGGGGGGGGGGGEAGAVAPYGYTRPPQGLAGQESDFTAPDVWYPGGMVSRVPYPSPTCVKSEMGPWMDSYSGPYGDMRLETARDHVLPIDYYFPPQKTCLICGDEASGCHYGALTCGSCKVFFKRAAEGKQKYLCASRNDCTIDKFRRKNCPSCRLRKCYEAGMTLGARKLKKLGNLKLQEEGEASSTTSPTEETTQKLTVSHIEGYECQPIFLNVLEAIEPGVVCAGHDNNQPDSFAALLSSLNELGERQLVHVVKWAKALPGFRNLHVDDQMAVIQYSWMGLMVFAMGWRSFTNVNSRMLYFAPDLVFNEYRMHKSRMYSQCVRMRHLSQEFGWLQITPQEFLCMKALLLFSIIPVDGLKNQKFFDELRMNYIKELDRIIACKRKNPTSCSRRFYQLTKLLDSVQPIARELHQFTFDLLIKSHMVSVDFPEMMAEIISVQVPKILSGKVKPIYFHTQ
Estrogen receptor (Homo sapiens), sequence (P03372 whole entry, looked up): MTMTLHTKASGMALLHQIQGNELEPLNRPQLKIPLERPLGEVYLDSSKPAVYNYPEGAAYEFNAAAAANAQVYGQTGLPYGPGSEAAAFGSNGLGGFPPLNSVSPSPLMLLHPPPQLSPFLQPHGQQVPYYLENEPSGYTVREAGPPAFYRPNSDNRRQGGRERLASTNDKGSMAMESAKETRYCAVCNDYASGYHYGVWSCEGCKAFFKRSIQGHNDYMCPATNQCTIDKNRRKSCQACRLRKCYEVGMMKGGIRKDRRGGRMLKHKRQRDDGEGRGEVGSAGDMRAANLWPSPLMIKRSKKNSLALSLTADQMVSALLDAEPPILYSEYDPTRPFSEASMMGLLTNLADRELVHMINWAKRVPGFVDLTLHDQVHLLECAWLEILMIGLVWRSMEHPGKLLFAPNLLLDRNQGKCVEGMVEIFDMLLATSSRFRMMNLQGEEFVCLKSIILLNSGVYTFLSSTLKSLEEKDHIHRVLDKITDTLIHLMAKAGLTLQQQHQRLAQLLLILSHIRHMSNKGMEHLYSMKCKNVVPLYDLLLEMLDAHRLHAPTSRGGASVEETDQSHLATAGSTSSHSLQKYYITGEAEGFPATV

Turning to `CN(C)c1ccc(N(C)C)cc1`, the Potency result in assay [1], in [2], in assay [3], in [4], in assay [5] and in [6] was “inactive” each time. Also, the Potency result in [7] was “inactive”.

`OC(c1ccc(Cl)cc1)(c1ccc(Cl)cc1)c1cccnc1`: the Potency was 9.69 µM (active) in [8]; 8.63 µM (active) in [9]; 8.63 µM (active) in assay [10]; 54.9 µM (active) in assay [2]; 34.7 µM (active) in assay [11]; 61.1 µM (active) in assay [14]. Besides, the Potency in assay [15] was 61.1 µM (active); in [4] it was 54.5 µM (active). For the same compound, the compound was called inactive in assay [12]. Also, the Potency entry in assay [13], in assay [5], in assay [16], in [6], in assay [17] and in assay [7] was “inactive” each time.

`N#Cc1cc(I)c(O)c(I)c1`: the Potency in [9] was 68.6 µM (active); in assay [2], 49 µM (active); in [4], 27.3 µM (active). Moreover, the Potency result in [13], in [5] and in assay [7] was “inactive” each time.

Turning to `IC(I)=C(I)I`, the Potency in assay [8] was 0.611 µM (active); in assay [9] it was 1.22 µM (active); in assay [10], 1.22 µM (active); in assay [2] it was 12.3 µM (active); in assay [14], 19.3 µM (active); in assay [15], 7.7 µM (active). Further, the Potency was 6.11 µM (active) in assay [4], 9.69 µM (active) in assay [17] and 6.86 µM (active) in the assay with Aromatase (Homo sapiens). The outcome in assay [12] was inactive. The Potency entry in assay [13], in assay [5], in [16], in assay [6] and in [7] was “inactive” in each case.

On to `II`, for which the Potency result in assay [1], in assay [2], in [11], in assay [13], in assay [3] and in assay [14] was “inactive” each time. The Potency entry in assay [15], in assay [4], in assay [5], in assay [18], in assay [16] and in assay [6] was “inactive” throughout. Moreover, the Potency entry in assay [19], in assay [17] and in [7] was “inactive” in each case.

Turning to `NC(=O)C(Cl)(Cl)Cl`, the Potency result in [8], in [9], in assay [10], in [2], in assay [15] and in assay [18] was “inactive” each time. Further, the Potency entry (in assay [16]; in [6]; in [17]; in assay [7]; in the assay with Aromatase (Homo sapiens)) was “inactive” throughout. The Potency in [19] was 68.9 µM (active).

Take `CC(C)(OO)c1ccccc1`: the Potency in assay [8] is 30.6 µM (active); in assay [9], 27.3 µM (active); in assay [10] it was 17.2 µM (active). In addition, the Potency entry in assay [2], in assay [3], in [18], in assay [16], in assay [6] and in [19] was “inactive” throughout. For the same compound, the Potency entry (in [17]; in assay [7]; with Aromatase (Homo sapiens)) was “inactive” in each case.

Take `O=C(O)C1(c2ccc3c(c2)OC[C@H](Cc2ccc(-c4ccccc4)cc2)[C@H]3O)CCCC1`: the Potency was 61.1 µM (active) in [8]; 61.1 µM (active) in assay [9]; 61.1 µM (active) in [10]; 61.1 µM (active) in assay [15]; 54.5 µM (active) in assay [4]; 54.9 µM (active) in [16]. The Potency entry (in assay [7]; with Aromatase (Homo sapiens)) was “inactive” each time.

As to `CO/N=C(/C(=O)OC)c1ccccc1COc1ccccc1C`, the Potency in assay [8] was 0.611 µM (active); in assay [9] it was 0.969 µM (active); in [10], 0.864 µM (active); in assay [2], 6.92 µM (active); in [14], 27.3 µM (active); in assay [4], 3.06 µM (active). Besides, the Potency result in [13], in assay [15], in [5], in [19] and in assay [7] was “inactive” each time.

Turning to `ClP(Cl)(Cl)(Cl)Cl`, the Potency entry in assay [1], in assay [2], in [3], in [5], in assay [18] and in assay [16] was “inactive” in each case. Moreover, the Potency result (in [6]; in assay [19]; in assay [17]; in [7]; with Aromatase (Homo sapiens)) was “inactive” in each case.

For the compound `O=S(=O)(O)C(F)(F)C(F)(F)C(F)(F)C(F)(F)F`, the Potency result in [1], in assay [5], in assay [18], in assay [6], in assay [19] and in assay [17] was “inactive” each time.

With `O=C1c2ccccc2C(=O)C1C(=O)C(c1ccccc1)c1ccccc1`, the Potency entry in [1], in [2], in assay [3], in assay [15], in assay [4] and in assay [5] was “inactive” in each case. Besides, the Potency entry (in assay [16]; in assay [7]; with Aromatase (Homo sapiens)) was “inactive” in each case.

On to `COCCOCCO`, for which the Potency in [10] was 61.1 µM (active); in [15], 30.6 µM (active); in assay [4], 48.6 µM (active). Also, the Potency entry in assay [2], in assay [3], in [5], in [18], in assay [6] and in [19] was “inactive” each time. The Potency result (in assay [17]; with Aromatase (Homo sapiens)) was “inactive” each time.

For the compound `COc1nn(CSP(=S)(OC)OC)c(=O)s1`, the Potency in [8] was 19.3 µM (active); in assay [9], 45.8 µM (active); in [10], 50.5 µM (active); in assay [4], 68.6 µM (active); with Aromatase (Homo sapiens), 61.1 µM (active). Further, the Potency result in assay [5], in assay [18], in assay [6], in assay [19], in [17] and in assay [7] was “inactive” throughout.

Regarding `CC(C)(C)C(O)C(Oc1ccc(Cl)cc1)n1cncn1` (centres undefined), the Potency was 32.5 µM (active) in [9], 45.8 µM (active) in [10] and 21.1 µM (active) with Aromatase (Homo sapiens). Also, the Potency entry in assay [2] and in [5] was “inactive” throughout.

For the origin of these results see PubChem BioAssay (Tox21).
